# From PubChem BioAssay (NCATS)
# Results filed as inconclusive are left out. Entries that show only a call come without a potency. Activity calls are given as the source filed them. The call rests on the fitted dose curve; in most records, active means well fitted curve in the direction sought with a large enough effect; inconclusive means small, poorly fitted or top-dose-only effect, or another doubt; inactive means no such curve, though single readings can be large; an effect the other way counts as inactive or inconclusive.
# Legend:
# [1] = Quantitative High-Throughput drug screen in 47 multiple myeloma cell lines against the NCATS MIPE library collection: KHM11_PLB cell viability assay (AID 1918962); further: nearly all actives have a fitted effect of over 35% in size; further: potency means the concentration at half of the fitted maximal effect
# Method in brief: (§1)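 qHTS of the MIPE 4.0 collection: 500 myeloma cells/well, 48 h drug exposure at 37C in 5% CO2, then CellTiter-Glo for 5 min at room temperature before luminescence reading.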
# [2] = Quantitative High-Throughput drug screen in 47 multiple myeloma cell lines against the NCATS MIPE library collection: JIM3_ECACC cell viability assay (AID 1918963; further: nearly all actives have a fitted effect of over 35% in size; further: potency means the concentration at half of the fitted maximal effect)
# Method in brief: as §1
# [3] = Quantitative High-Throughput drug screen in 47 multiple myeloma cell lines against the NCATS MIPE library collection: INA6_PLB cell viability assay (AID 1918965; further: nearly all actives have a fitted effect of over 55% in size; further: potency means the concentration at half of the fitted maximal effect)
# Method in brief: (§2)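 Luminescent ATP measurement with CellTiter-Glo gives viability, scaled between DMSO-only wells (100%) and media-only wells (0%). Cells, 500 per well, faced library compounds for 48 hours at 37C.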
# [4] = Quantitative High-Throughput drug screen in 47 multiple myeloma cell lines against the NCATS MIPE library collection: H1112_PLB cell viability assay (AID 1918967; further: nearly all actives have a fitted effect of over 30% in size; further: potency means the concentration at half of the fitted maximal effect)
# Method in brief: (§3)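 Steps: seed 500 cells per well; pin-transfer MIPE 4.0 library; incubate 48 h at 37C, 5% CO2, humidified; add CellTiter-Glo, 5 min room temperature; read luminescence.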
# [5] = Quantitative High-Throughput drug screen in 47 multiple myeloma cell lines against the NCATS MIPE library collection: Karpas25_ECACC cell viability assay (AID 1918968; further: nearly all actives have a fitted effect of over 35% in size; further: potency means the concentration at half of the fitted maximal effect)
# Method in brief: as §3
# [6] = Quantitative High-Throughput drug screen in 47 multiple myeloma cell lines against the NCATS MIPE library collection: KMS27_JCRB cell viability assay (AID 1918970); settings: KMS27 myeloma cells, CellTiter-Glo ATP viability, 48 h; viability (% of DMSO): at 45.8 µM (top of the series); further: nearly all actives have a fitted effect of over 30% in size; further: potency means the concentration at half of the fitted maximal effect
# Method in brief: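 Each line is seeded at 500 cells per well and treated with library compounds for 48 hours under 37 °C, 5% CO2. CellTiter-Glo is then added for 5 min at room temperature before median relative luminescence is recorded.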
# [7] = Quantitative High-Throughput drug screen in 47 multiple myeloma cell lines against the NCATS MIPE library collection: JIM1_ECACC cell viability assay (AID 1918964; further: potency means the concentration at half of the fitted maximal effect)
# Method in brief: as §3
# [8] = Quantitative High-Throughput drug screen in 47 multiple myeloma cell lines against the NCATS MIPE library collection: JJN3_DSMZ cell viability assay (AID 1918966; further: nearly all actives have a fitted effect of over 50% in size; further: potency means the concentration at half of the fitted maximal effect)
# Method in brief: as §3
# [9] = Quantitative High-Throughput drug screen in 47 multiple myeloma cell lines against the NCATS MIPE library collection: Karpas417_ECACC cell viability assay (AID 1918961); settings: Karpas417 myeloma viability, CellTiter-Glo ATP luminescence, 48 h; viability (% of DMSO): at 45.8 µM (top of the series)
# Method in brief: as §2
Structure (SMILES),Potency [1],Potency [2],Potency [3],Potency [4],Potency [5],Potency [6],Potency [7],Potency [8],Potency [9]
N#CC(=C(N)Sc1ccc(N)cc1)c1ccccc1C(F)(F)F,0.418 µM (active),5.9 µM (active),8.33 µM (active),3.32 µM (active),13.2 µM (active),inactive,,,
Cc1noc(-c2ccc(CSCCC(=O)O)cc2)c1NC(=O)OC(C)c1ccccc1Cl (stereo not drawn),inactive,inactive,,inactive,,inactive,,,
CC(Oc1ccc(O)cc1)(P(=O)(O)O)P(=O)(O)O,inactive,inactive,,inactive,,inactive,inactive,,
CC[C@H]1OC(=O)[C@H](C)[C@@H](O[C@H]2C[C@@](C)(OC)[C@@H](O)[C@H](C)O2)[C@H](C)[C@@H](O[C@@H]2O[C@@H](C)C[C@H](N(C)C)[C@@H]2O)[C@](C)(O)C[C@@H](C)C(=O)[C@H](C)[C@@H](O)[C@]1(C)O,inactive,inactive,,,,inactive,inactive,,
C[C@]12CC[C@@H]3c4ccc(O)cc4CC[C@H]3[C@H]1CC[C@H]2O,4.69 µM (active),14.8 µM (active),8.33 µM (active),8.33 µM (active),10.5 µM (active),,5.9 µM (active),23.5 µM (active),
CCCNS(=O)(=O)Nc1ncnc(OCCOc2ncc(Br)cn2)c1-c1ccc(Br)cc1,inactive,inactive,inactive,inactive,inactive,inactive,inactive,inactive,
CC(C)(C)c1nc2c3cc[nH]c(=O)c3c3cc(F)ccc3c2[nH]1,1.48 µM (active),1.87 µM (active),0.418 µM (active),1.18 µM (active),,inactive,inactive,0.662 µM (active),
O=C(NCc1ccccc1)[C@H](Cc1ccccc1)NC(=O)[C@@H]1O[C@@H]1C(=O)NCCc1ccc(O)cc1,inactive,inactive,,inactive,23.5 µM (active),,18.7 µM (active),,
CC(C)(O)[C@H]1CC[C@@](C)([C@H]2[C@@H](O)C[C@@]3(C)[C@@H]4C[C@H](O[C@@H]5O[C@H](CO)[C@@H](O)[C@H](O)[C@@H]5O)[C@H]5C(C)(C)[C@@H](O[C@@H]6OC[C@@H](O)[C@H](O)[C@@H]6O)CC[C@@]56C[C@@]46CC[C@]23C)O1,inactive,inactive,inactive,inactive,inactive,,inactive,0.418 µM (active),
CC[C@H]1OC(=O)[C@H](C)[C@@H](O[C@H]2C[C@@](C)(OC)[C@@H](O)[C@H](C)O2)[C@H](C)[C@@H](O[C@@H]2O[C@H](C)C[C@H](N(C)C)[C@@H]2O)[C@](C)(OC)C[C@@H](C)C(=O)[C@H](C)[C@@H](O)[C@]1(C)O,,inactive,inactive,inactive,inactive,inactive,,,inactive
C=CC(=O)Nc1cccc(Nc2nc(NC3CCC(N(C)C)CC3)nc3c2ncn3C(C)C)c1 (stereo not drawn),0.372 µM (active),0.332 µM (active),0.296 µM (active),,0.0296 µM (active),0.0105 µM (active),0.001 µM (active),0.0105 µM (active),
CC(=O)C1=C(O)C=C2Oc3c(C(C)=O)c(O)c(C)c(O)c3C2(C)C1=O (stereo not drawn),inactive,inactive,inactive,,,,,,
CC(=O)N[C@H]1[C@@H]([C@H](O)[C@H](O)CO)OC(C(=O)O)=C[C@@H]1N=C(N)N,inactive,inactive,inactive,inactive,inactive,inactive,,,
COC1=C2C[C@@H](C)C[C@H](OC)[C@@H](O)[C@@H](C)C=C(C)[C@H](OC(N)=O)[C@@H](OC)C=CC=C(C)C(=O)NC(=CC1=O)C2=O,0.132 µM (active),0.209 µM (active),0.148 µM (active),1.87 µM (active),0.118 µM (active),,7.43 µM (active),0.0662 µM (active),
COC1=C(OC)C(=O)C(CC=C(C)CCC=C(C)CCC=C(C)CCC=C(C)CCC=C(C)CCC=C(C)CCC=C(C)CCC=C(C)CCC=C(C)CCC=C(C)C)=C(C)C1=O,,inactive,inactive,inactive,inactive,inactive,,,inactive
